# Screens from PubChem.
# Rows were chosen to be rich in hits. Some 6% of all compounds tested hit in one or more screens of this group.
# D1 antag = Antagonist of Human D 1 Dopamine Receptor: qHTS; HEK293 TREx D1 cells, calcium flux, dopamine EC80; stronger effect = lower value; activity change, negative = inhibition, % at 10 µM; 3.2% of 360,000 active; D(1A) dopamine receptor (Homo sapiens), P21728; in the data active = activity change below about -30%
#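 Calcium flux readout: force-coupled, inducible Hek293 Trex D1 line, cells induced overnight at 30 C with tetracycline, dye-loaded 30–90 min at RT. Antagonism scored against EC80 dopamine challenge given 180 s after compound.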
# DRD3 agonist = qHTS of D3 Dopamine Receptor Agonist: qHTS | D(3) dopamine receptor (Homo sapiens), P35462 | D3R DiscoveRx beta-arrestin cells, luminescence, 90 min | max activation, % | 0.58% of 410,000 active | AID 652048, 2013; in the data active = max activation above about 30%
# Target sequence (P35462 whole entry, looked up): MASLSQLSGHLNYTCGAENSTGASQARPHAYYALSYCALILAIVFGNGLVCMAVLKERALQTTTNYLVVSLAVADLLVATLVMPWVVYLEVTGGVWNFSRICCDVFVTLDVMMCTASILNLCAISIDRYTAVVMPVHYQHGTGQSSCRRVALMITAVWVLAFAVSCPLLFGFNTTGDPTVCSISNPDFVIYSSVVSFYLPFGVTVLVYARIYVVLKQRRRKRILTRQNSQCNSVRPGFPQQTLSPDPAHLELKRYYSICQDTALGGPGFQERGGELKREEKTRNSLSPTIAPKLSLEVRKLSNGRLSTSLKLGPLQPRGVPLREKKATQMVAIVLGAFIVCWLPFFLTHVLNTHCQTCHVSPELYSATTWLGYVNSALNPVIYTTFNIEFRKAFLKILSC
#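 Agonist mode: compounds and dopamine controls were applied to plated cells for 90 min at 37 degrees C after an overnight attachment at 1500 cells/well. Luminescent read-out followed 30 - 60 minutes at room temperature with DiscoveRx detection reagent.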
# D1 potentiator = Potentiators of Human D1 Dopamine Receptor: qHTS; D(1A) dopamine receptor (Homo sapiens), P21728; HEK293 TREx D1 cells, calcium flux, dopamine EC20 potentiation; potentiation, % at 10 µM; 0.036% of 360,000 active; in the data active = potentiation above about 30%
# D3 antag = qHTS of D3 Dopamine Receptor Antagonist: qHTS. D(3) dopamine receptor (Homo sapiens), P35462. D3R cells, DiscoveRx beta-arrestin luminescence, antagonist mode; stronger effect = lower value. max response, negative = inhibition, %. 2.5% of 360,000 active; in the data active = max response below about -50%; inconclusive = no clear call, values can overlap the other calls
#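 Cells plated overnight at 1500 cells/well, then exposed to library compounds with dopamine controls for 90 minutes at 37 degrees C. DiscoveRx reagent added for 30–60 minutes at room temperature; luminescence read, quantitative HTS format.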
# D1 agonist = Allosteric Agonists of the Human D1 Dopamine Receptor: qHTS. D(1A) dopamine receptor (Homo sapiens), P21728. HEK293 T-REx D1 cells, calcium flux, agonist mode. activation, % at 2 µM. 1% of 360,000 active. AID 504660, 2011; in the data active = activation above about 30%
#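 Agonism was scored from calcium flux recorded over 180 s (1 read/s) after pintool compound addition, following a 10-cycle baseline. Cells were inducible force-coupled HEK293 TREx D1, plated overnight at 30 C and loaded with no-wash calcium dye.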
# Hits are given with their value; - = inactive; ? = inconclusive; . = no result given.
SMILES,D1 antag,DRD3 agonist,D1 potentiator,D3 antag,D1 agonist
Cc1ccccc1CN1C(=O)c2ccccc2S(=O)c2ccc(C(=O)NC3CCC(C)CC3)cc21 (stereo unspecified),-,-,-,.,-
CC1(c2nnnn2-c2ccc3c(c2)OCCO3)CCC(=O)N1C1CCN(Cc2ccccc2)CC1 (stereo unspecified),.,-,.,-,.
CCCCN(C)CC(O)Cn1cc(/C=C/C(=O)c2ccc(OC)c(OC)c2)c2ccccc21 (stereo unspecified),-,-,-,.,63
CC1=CC(=C(c2ccc(N)cc2)c2ccc(N)cc2)C=CC1=N,.,-,.,.,.
CC(C)(C)NS(=O)(=O)c1ccc(OCC(=O)NCCC2=CCCCC2)cc1,-,-,-,-,-
Cc1cccc(N(C)C(=O)c2cc3c(=O)oc4ccc(C)cc4c3s2)c1,-,-,-,.,-
C=CCOc1ccc(Br)cc1CNC(C)(C)CO,-42.2,-,-,-,-
COc1cc(NC(=O)[C@@H]2O[C@H](CO)[C@@H](O)[C@H]2O)cc(OC)c1OC,.,-,.,-,.
Cc1ccc(-n2nc3c(=O)n(CC(=O)NC(C)C)nc(C)c3c2C)cc1,-35,-,-,.,-
O=C(CSc1ccc(F)cc1)Nc1ccc2c(c1)C(=O)NC2=O,-37,-,-,?,-
COc1cccc(C(=O)NCCN2CCC(n3c(=O)[nH]c4ccccc43)CC2)c1,.,-,.,-78,.
O=C1CC(=O)N(c2cccc(F)c2)N1,-,-,-,-51,-
CCOC(=O)C1=C(C)N=c2s/c(=C\c3ccc(O)c([N+](=O)[O-])c3)c(=O)n2C1c1ccccc1OC (stereo unspecified),-,-,-,-,-
COc1cccc(NC(=O)Cn2nc3c4ccccc4n(Cc4cccc(F)c4)cc-3c2=O)c1,-,-,-,.,-
Cc1ccc(-c2cc(C(F)(F)F)c(C#N)c(SCC(=O)Nc3ccccc3F)n2)cc1,-,-,-,.,71.8
CCN(C(=O)c1cc2c(s1)-c1c(C)cccc1OC2)c1ccccc1F,-,-,-,.,-
C[C@H](CO)N1C[C@H](C)[C@@H](CN(C)C(=O)Nc2ccc(C(F)(F)F)cc2)Oc2c(cccc2N(C)C)C1=O,.,-,.,-130,.
COCCN(C(=S)Nc1cccc(C)c1C)C(C)c1ccco1 (stereo unspecified),-,-,-,-,-
COc1cc(CN2CCC(CO)(Cc3cccc(C(F)(F)F)c3)CC2)ccc1F,-,-,-,-,52
CN=c1scc(-c2ccc(OC)cc2)n1/N=C(\C)c1cccnc1,-55,35,-,-,-
Cc1ccc(C(=O)Nc2ccc(Br)cc2)cc1S(=O)(=O)N1CCOCC1,-,-,-,.,-
C=CCOC(=O)Nc1snnc1C,-,-,-,-,-
COc1ccc(NS(=O)(=O)c2cc(C)ccc2OC)cc1OC,-,-,-,-58,-
CCN1CCN(c2ncnc3scc(-c4ccc(OC)cc4)c23)CC1,-,-,-,-61,-
COc1ccc(NC(=O)C2CCN(S(=O)(=O)c3c(C)noc3/C=C/N(C)C)CC2)cc1,-34,-,-,-,-
SMILES,D1 antag,DRD3 agonist,D1 potentiator,D3 antag,D1 agonist
Cc1cccc(C(=O)Nc2sc3c(c2C(=O)NC(C)C)CCCC3)c1,-,-,-,.,-
COc1cccc(CNC(=O)c2ccc(NC(=O)N3CCCCc4ccccc43)cc2)c1OC,-59,-,-,.,-
CC(C)CNc1oc(-c2ccc(F)cc2)nc1C#N,-,-,-,-,-
COc1ccc(NC(=O)C2CCN(C(=O)Cc3ccccc3)CC2)cc1OC,-,-,-,-,-
CN(C)c1ccc(C(CNS(=O)(=O)c2ccc(Br)cc2)N2CCCC2)cc1 (stereo unspecified),-,-,-,.,-
Cc1ccc(-c2cc(-c3ccc(F)cc3)nc(N)c2C#N)o1,-59.5,-,-,-,-
Cc1nc(SCC(=O)OC(C)(C)C)c2c3c(sc2n1)CCCC3,-,-,-,.,-
CCOC(=O)C(=CNc1ccc2c(c1)c1ccccc1n2CC)C(=O)OCC,-,66.2,-,-,-
CC(C)(Oc1ccc(C2CCCc3ccccc32)cc1)C(=O)O (stereo unspecified),.,-,.,.,.
OCCNCCOc1ccccc1-c1ccccc1,.,-,-,-76,-
CCSc1nnc(NC(=O)c2ccccn2)s1,-,-,-,-83.8,-
CN(Cc1ccccc1)C1CCCN(C(=O)c2ccc(Cl)s2)C1 (stereo unspecified),-31.2,-,-,-81.9,-
CCN(C(=O)CSc1ncc2c(n1)-c1cc(Cl)ccc1N(Cc1ccccc1)S2(=O)=O)c1cccc(C)c1,-,-,-,.,-
COCCNC(=O)C(c1ccc(C)o1)N(Cc1ccc(OC)cc1)C(=O)Cn1nnc2ccccc21 (stereo unspecified),-,-,-,-,56
Cc1ccc(Cl)c(OC(=O)Cn2cnc3c2c(=O)n(C)c(=O)n3C)c1,-41,-,-,-,-
COc1cc2cc(C(=O)O)n(C)c2c(OC)c1OC,-37,-,-,-,-
CC(C)C(=O)Nc1ccc(Sc2ccc(F)cc2)cc1,-50.4,-,-,-,-
COc1cc(NC(=O)c2ccc3c(c2)OCO3)c2ncccc2c1,-30.7,-,-,-,-
Clc1ccc(CNC2CCCC2)c(Cl)c1,-,-,-,?,-
C/C=C1\[C@H]2C=C(C)C[C@]1(N)c1ccc(=O)[nH]c1C2,.,-,.,.,.
C=CCOc1ccc(CN(C)c2ccc(S(=O)(=O)N3CCN(C)CC3)cc2[N+](=O)[O-])cc1,-36,-,-,?,-
O=C(c1ccoc1)N1CCC2(CC1)Oc1ccc(Cl)cc1C(=O)C21CC(c2cccnc2)=NO1 (stereo unspecified),-100,-,-,-,-
O=C(NCc1ccco1)c1ccc2c(c1)N(Cc1c(F)cccc1Cl)C(=O)c1ccccc1S2,-,-,-,.,-
COC(=O)c1ccccc1NC(=O)Cn1nc(C)c2nn(-c3ccc(Cl)cc3)c(C)c2c1=O,-,-,-,.,-
CC1Sc2ccc(C(=O)OCc3ccccc3Cl)cc2NC1=O (stereo unspecified),-,-,-,-,-
SMILES,D1 antag,DRD3 agonist,D1 potentiator,D3 antag,D1 agonist
Cc1cc(C)n2c(SCC(=O)NCc3ccco3)nnc2n1,-59.1,-,-,-,-
COc1ccc(N2CCN(C(=O)c3c(Cl)cnn3C)CC2)cc1,-57.7,-,-,-,-
CCc1c(C)nc2nc(SCc3ccccc3Cl)[nH]n2c1=O,-43,-,-,-,-
O=C(N1CCOCC1)N1c2ccccc2Sc2ccccc21,-,-,-,-77,-
CCCC(=O)N1CCC1(C)C(=O)NS(=O)(=O)c1cccc(Cl)c1 (stereo unspecified),.,-,.,-,.
CCOC(=O)c1ccccc1NC(=O)CSc1ccc(-c2sc(C)nc2C)nn1,-,-,-,.,-
Cc1ccc2cc(CN(Cc3nnnn3Cc3ccco3)CC3CCCO3)c(=O)[nH]c2c1C (stereo unspecified),-35,-,-,-,-
CCCCN(C)C(=O)c1ccc2c(c1)NC(=O)C(CC(C)C)N2 (stereo unspecified),-,-,-,.,-
